From article PMC8384837, “Expanding the binding specificity for RNA recognition by a PUF domain” come the findings set out here.

Changes are numbered by the printed parent chain.

What all share (experiment): yeast three-hybrid, YBZ-1, SC-Leu-His + 0.5 mM 3-AT, 4 days
Holding throughout (settings): tags: N-Gal4 AD-HA kept; label: inside an RPR1-promoter hybrid RNA with tandem MS2 sites; ssRNA

One assay addresses PUM1 PUF domain R8-SRR (Homo sapiens, UniProt Q14671 828-1176, N1122S;Y1123R;Q1126R). In a few lines:
(§1)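 The interaction score is the log change in variant frequency from input to selection. Scores were computed in log2 with a pseudocount of 1 for absent variants, using Illumina sequencing of PCR-amplified repeat regions. The input came from four days on SC-Leu and the selection from four days on SC-Leu-His + 0.5 mM 3-AT. The cells were strain YBZ-1 (LexA–MS2 coat fusion, HIS3 reporter) co-expressing Pumilio-1 PUF domain libraries and matching RNA elements from a centromeric plasmid.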

The target in another assay is T1, PUM1 PUF domain R6-SRR (Homo sapiens, UniProt Q14671 828-1176, N1043S;Y1044R;Q1047R).
T1 sequence: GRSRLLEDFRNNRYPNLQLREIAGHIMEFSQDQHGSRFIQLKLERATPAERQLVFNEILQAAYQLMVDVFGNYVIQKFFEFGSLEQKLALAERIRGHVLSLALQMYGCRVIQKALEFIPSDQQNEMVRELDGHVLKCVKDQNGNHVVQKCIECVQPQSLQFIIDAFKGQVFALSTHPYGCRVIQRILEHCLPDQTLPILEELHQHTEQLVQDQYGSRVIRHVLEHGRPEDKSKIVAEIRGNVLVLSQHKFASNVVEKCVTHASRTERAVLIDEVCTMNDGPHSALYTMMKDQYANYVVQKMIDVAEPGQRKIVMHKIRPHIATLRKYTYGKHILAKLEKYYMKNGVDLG
The procedure, abridged:
as §1

Another assay addresses T2, PUM1 PUF domain R6-AYG (Homo sapiens, UniProt Q14671 828-1176, N1043A;Q1047G).
T2 sequence: T1 sequence with S216A, R217Y, R220G
The procedure, abridged:
as §1

For another assay, the target named is PUM1 PUF domain R4-HNS (Homo sapiens, UniProt Q14671 828-1176, N971H;H972N;Q975S). In a few lines: as §1
The next assay addresses PUM1 PUF domain R3-VRI (Homo sapiens, UniProt Q14671 828-1176, C935V;Q939I). The procedure, abridged: as §1
For another assay, the target named is PUM1 PUF domain R4-RLF (Homo sapiens, UniProt Q14671 828-1176, N971R;H972L;Q975F). The procedure, abridged:
as §1

For the next assay, the target named is T3, PUM1 PUF domain R6-LFV (Homo sapiens, UniProt Q14671 828-1176, N1043L;Y1044F;Q1047V).
T3 sequence: T1 sequence with S216L, R217F, R220V
In a few lines: as §1

For another assay, the target named is PUM1 PUF domain R7-NPR (Homo sapiens, UniProt Q14671 828-1176, S1079N;N1080P;E1083R). The procedure, abridged: as §1
The target of a further assay is PUM1 PUF domain R7-TTG (Homo sapiens, UniProt Q14671 828-1176, S1079T;N1080T;E1083G). The procedure, abridged:
as §1

A further assay deals with PUM1 PUF domain R7-IMG (Homo sapiens, UniProt Q14671 828-1176, S1079I;N1080M;E1083G). The procedure, abridged:
as §1

A further assay deals with PUM1 PUF domain R5-WRD (Homo sapiens, UniProt Q14671 828-1176, C1007W;Q1011D). The procedure, abridged:
as §1

The target in the next assay is PUM1 PUF domain R5-NLL (Homo sapiens, UniProt Q14671 828-1176, C1007N;R1008L;Q1011L). In a few lines: as §1
Chain of PUM1 PUF domain R5-NLL (Q14671 828-1176 C1007N/R1008L/Q1011L): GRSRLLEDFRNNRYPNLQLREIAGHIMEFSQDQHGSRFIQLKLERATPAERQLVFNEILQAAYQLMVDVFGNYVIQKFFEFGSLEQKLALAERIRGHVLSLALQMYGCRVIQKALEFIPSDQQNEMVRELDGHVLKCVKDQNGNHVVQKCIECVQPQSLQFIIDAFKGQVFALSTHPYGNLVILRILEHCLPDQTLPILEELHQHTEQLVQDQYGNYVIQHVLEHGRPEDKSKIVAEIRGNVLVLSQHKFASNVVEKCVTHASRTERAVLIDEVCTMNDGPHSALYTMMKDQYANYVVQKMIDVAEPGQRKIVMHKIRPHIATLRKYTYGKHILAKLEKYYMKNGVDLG
The next assay has as its target PUM1 PUF domain R4-LHQ (Homo sapiens, UniProt Q14671 828-1176, N971L). In a few lines:
as §1

A further assay has as its target PUM1 PUF domain R5-KTN (Homo sapiens, UniProt Q14671 828-1176, C1007K;R1008T;Q1011N). The procedure, abridged:
as §1

For another assay, the target named is PUM1 PUF domain R2-LWF (Homo sapiens, UniProt Q14671 828-1176, N899L;Y900W;Q903F). In a few lines: as §1
For a further assay, the target named is PUM1 PUF domain R1-RCL (Homo sapiens, UniProt Q14671 828-1176, S863R;R864C;Q867L). The procedure, abridged: as §1
The target in the next assay is PUM1 PUF domain R1-KPC (Homo sapiens, UniProt Q14671 828-1176, S863K;R864P;Q867C). In a few lines:
as §1

Chain of PUM1 PUF domain R7-IMG (Q14671 828-1176 S1079I/N1080M/E1083G): as the sequence (Q14671 828-1176 C1007N/R1008L/Q1011L) above, with N180C, L181R, L184Q, S252I, N253M, E256G counted along it
Chain of PUM1 PUF domain R5-KTN (Q14671 828-1176 C1007K/R1008T/Q1011N): as the sequence (Q14671 828-1176 C1007N/R1008L/Q1011L) above, with N180K, L181T, L184N counted along it

“GGCUAGAACUAGUGGAUCCCCCGGCGCCCGGCGGCUCGAGCCCGGGUAAGCGUAAAUAGUCUGCAUGCCGCCGGGCGCCAUGCCUGCAGGUCGACUCUAGAAAACAUG”: the binding signal with PUM1 PUF domain R8-SRR is 2.8 log2 enrichment (interaction score).

On to “GGCUAGAACUAGUGGAUCCCCCGGCGCCCGGCGGCUCGAGCCCGGGUAAGUGUAAAUAGUCUGCAUGCCGCCGGGCGCCAUGCCUGCAGGUCGACUCUAGAAAACAUG”, for which the binding signal was 1.78 log2 enrichment (interaction score) with PUM1 PUF domain R8-SRR; 3.04 log2 enrichment (interaction score) in the assay with PUM1 PUF domain R6-SRR; 1.05 log2 enrichment (interaction score) with PUM1 PUF domain R6-AYG; 1.42 log2 enrichment (interaction score) with PUM1 PUF domain R4-HNS; 4.31 log2 enrichment (interaction score) with PUM1 PUF domain R3-VRI; 4.74 log2 enrichment (interaction score) with PUM1 PUF domain R4-RLF.

In the case of “GGCUAGAACUAGUGGAUCCCCCGGCGCCCGGCGGCUCGAGCCCGGGUAAGUGCAAAUAGUCUGCAUGCCGCCGGGCGCCAUGCCUGCAGGUCGACUCUAGAAAACAUG”, the binding signal with PUM1 PUF domain R6-SRR is 3.26 log2 enrichment (interaction score).

Consider “GGCUAGAACUAGUGGAUCCCCCGGCGCCCGGCGGCUCGAGCCCGGGUAAGUGAAAAUAGUCUGCAUGCCGCCGGGCGCCAUGCCUGCAGGUCGACUCUAGAAAACAUG”, for which the values for the binding signal in the assay with PUM1 PUF domain R6-LFV and in the assay with PUM1 PUF domain R6-AYG were 5.6 log2 enrichment (interaction score) and 2.71 log2 enrichment (interaction score), respectively.

Take “GGCUAGAACUAGUGGAUCCCCCGGCGCCCGGCGGCUCGAGCCCGGGUAAGUUUAAAUAGUCUGCAUGCCGCCGGGCGCCAUGCCUGCAGGUCGACUCUAGAAAACAUG”: the binding signal is 5.02 log2 enrichment (interaction score) with PUM1 PUF domain R7-NPR, 3.76 log2 enrichment (interaction score) with PUM1 PUF domain R7-TTG and 3.68 log2 enrichment (interaction score) in the assay with PUM1 PUF domain R7-IMG.

For “GGCUAGAACUAGUGGAUCCCCCGGCGCCCGGCGGCUCGAGCCCGGGUAAGUCUAAAUAGUCUGCAUGCCGCCGGGCGCCAUGCCUGCAGGUCGACUCUAGAAAACAUG”, the binding signal in the assay with PUM1 PUF domain R7-NPR is 0.79 log2 enrichment (interaction score).

Consider “GGCUAGAACUAGUGGAUCCCCCGGCGCCCGGCGGCUCGAGCCCGGGUAAGUGUUAAUAGUCUGCAUGCCGCCGGGCGCCAUGCCUGCAGGUCGACUCUAGAAAACAUG”, for which the binding signal in the assay with PUM1 PUF domain R5-WRD was 2.27 log2 enrichment (interaction score); in the assay with PUM1 PUF domain R5-NLL, 2.94 log2 enrichment (interaction score).

Regarding “GGCUAGAACUAGUGGAUCCCCCGGCGCCCGGCGGCUCGAGCCCGGGUAAGUGUAUAUAGUCUGCAUGCCGCCGGGCGCCAUGCCUGCAGGUCGACUCUAGAAAACAUG”, the binding signal in the assay with PUM1 PUF domain R4-LHQ was 6.92 log2 enrichment (interaction score); with PUM1 PUF domain R4-HNS, 4.08 log2 enrichment (interaction score).

Take “GGCUAGAACUAGUGGAUCCCCCGGCGCCCGGCGGCUCGAGCCCGGGUAAGUGUCAAUAGUCUGCAUGCCGCCGGGCGCCAUGCCUGCAGGUCGACUCUAGAAAACAUG”: the binding signal with PUM1 PUF domain R5-KTN is 3.79 log2 enrichment (interaction score).

In the case of “GGCUAGAACUAGUGGAUCCCCCGGCGCCCGGCGGCUCGAGCCCGGGUAAGUGUAAAAAGUCUGCAUGCCGCCGGGCGCCAUGCCUGCAGGUCGACUCUAGAAAACAUG”, the binding signal with PUM1 PUF domain R2-LWF is 6.96 log2 enrichment (interaction score).

“GGCUAGAACUAGUGGAUCCCCCGGCGCCCGGCGGCUCGAGCCCGGGUAAGUGUAAACAGUCUGCAUGCCGCCGGGCGCCAUGCCUGCAGGUCGACUCUAGAAAACAUG”: in the assay with PUM1 PUF domain R2-LWF, the binding signal was 1.17 log2 enrichment (interaction score).

For the sequence “GGCUAGAACUAGUGGAUCCCCCGGCGCCCGGCGGCUCGAGCCCGGGUAAGUGUAAUUAGUCUGCAUGCCGCCGGGCGCCAUGCCUGCAGGUCGACUCUAGAAAACAUG”, the binding signal with PUM1 PUF domain R3-VRI was 0.57 log2 enrichment (interaction score).

On to “GGCUAGAACUAGUGGAUCCCCCGGCGCCCGGCGGCUCGAGCCCGGGUAAGUGUAAAUCGUCUGCAUGCCGCCGGGCGCCAUGCCUGCAGGUCGACUCUAGAAAACAUG”, for which, in the assay with PUM1 PUF domain R1-RCL, the binding signal is 3.05 log2 enrichment (interaction score).

For the sequence “GGCUAGAACUAGUGGAUCCCCCGGCGCCCGGCGGCUCGAGCCCGGGUAAGUGUAAAUUGUCUGCAUGCCGCCGGGCGCCAUGCCUGCAGGUCGACUCUAGAAAACAUG”, in the assay with PUM1 PUF domain R1-KPC, the binding signal was 4.34 log2 enrichment (interaction score).
